Sampled rows, rich in hits. Any-hit rate of the full collection: about 4.5%.
PrP 5UTR inh: inhibition of PrP 5' UTR reporter expression | cell-based PrP 5' UTR mRNA reporter, plate reader | inhibition, % (no concentration beside the values) | hit rate 0.35% among 340,000; in the data active means inhibition above about 52%
PfHsp40 yeast: rescue of yeast from PfHsp40 toxicity, primary screen, S. cerevisiae, ATP luminescence; AID 504582, 2011; hit rate 0.68% among 340,000; growth rescue, % at 12.5 µM; S. cerevisiae expressing PfHsp40, growth rescue; in the data active means growth rescue above about 28%, passing the limit was not always enough; inconclusive means no clear call, values can overlap the other calls;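 further: yeast W303a lacking pdr1 and pdr3 grown in galactose medium; growth measured after three days at 30 °C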
PrPC TRFRET: inhibitors of human cell surface prion protein PrPC, primary screen, cell-based, TR-FRET; Major prion protein (Homo sapiens), P04156; TR-FRET read-out; inhibition, % at 13.8 µM; hit rate 0.43% among 370,000; AID 720596, 2013; in the data active means inhibition above about 24%
GDH-TPI inh: GDH-TPI coupling enzyme inhibitors, primary screen, artefact control for M. tuberculosis FBA inhibitor project, biochemical, absorbance, full deck; hit rate 1.2% among 360,000; GDH-TPI coupled enzyme counterscreen, NADH absorbance; inhibition, % at 4.8 µM; AID 588335, 2011; in the data active means inhibition above about 30%
BJeLR lethal: MLPCN primary cell-based screen for lethality selective to Ras in HRASV12 cells; BJeLR (HRASV12) viability, CellTiter-Glo ATP luminescence, 48 h; inhibition, % (concentration not given with the values); hit rate 0.17% among 300,000; in the data active means inhibition above about 50%; inconclusive means no clear call, values can overlap the other calls
FBA Mtb inh: Mtb FBA enzyme inhibitors, primary screen, biochemical, fluorescence, strain H37Rv. hit rate 2.3% among 360,000. Fructose-bisphosphate aldolase (Mycobacterium tuberculosis (strain ATCC 25618 / H37Rv)), …. purified M. tuberculosis FBA, fluorescence read-out. inhibition, % at 1 µM; in the data active means inhibition above about 27%
PrPC confirm: confirmation of inhibitors of cell surface human prion protein, confirmation, cell-based, TR-FRET; cell surface PrPC level; hit rate 65% among 1,500; inhibition, % at 13.8 µM; shares compounds with PrPC TRFRET; in the data active means inhibition above about 25%
LD9 tox: cytotoxicity in LD9 cells, cytotoxicity control for cell surface PrPc inhibitor project, cell-based, luminescence, high throughput; shares compounds with PrPC TRFRET; luminescence viability; inhibition, % at 13.8 µM; hit rate 29% among 1,500; AID 743201, 2013; in the data active means inhibition above about 9.5%
Each line names hits and unclear results; the compound was inactive in the other large screens (follow-up assays come after a bar, where shown).

Cc1ccc(C(=O)Nc2ncc(Cc3ccccc3)s2)o1	PrPC TRFRET 27 | PrPC confirm 26 | LD9 tox inactive
Cc1cc(C(F)(F)F)c2c(=O)[nH]c(=O)n(Cc3ccccc3)c2n1	none
CCc1nc(SCC(=O)NNC(=O)C2CCCCC2)c2ccccc2n1	PrPC TRFRET 60 | PrPC confirm 114 | LD9 tox inactive
NNc1nc2sc3c(c2c(=O)n1C1CCCCC1)CCN(Cc1ccccc1)C3	none
CNNC(=S)Nc1cccc(C(F)(F)F)c1	PrPC TRFRET 62 (no result: PrP 5UTR inh, PfHsp40 yeast) | PrPC confirm inactive | LD9 tox inactive
COc1ccc(Cc2nnc(NC(=O)c3ccc(OC)c(OC)c3)s2)cc1	none
O=C1N=C(N2CCCCC2)S/C1=C\c1ccc(Cl)cc1	none
CCOc1ccc(N2C(=O)CC(Sc3nc(-c4cccs4)cc(C(F)(F)F)c3C#N)C2=O)cc1 (stereo not given)	PrPC TRFRET 25 | PrPC confirm inactive | LD9 tox inactive
Cc1ccc2nc(C)c(C(=O)N/N=C/c3ccco3)cc2c1	none
CN1C2CCC1CC(=NO)C2	PrPC TRFRET 84 | PrPC confirm inactive | LD9 tox inactive
C[C@H]1C[C@@H](C)C(=O)[C@@H]([C@H](O)CC2CC(=O)NC(=O)C2)C1	PrPC TRFRET 89 | PrPC confirm 98 | LD9 tox 32
CCN1C(=O)C2(C(C(=O)c3cc4ccccc4o3)=C(O)C(=O)N2CCCN2CCOCC2)c2ccccc21 (stereo not given)	PrPC TRFRET 72 | PrPC confirm 99 | LD9 tox inactive
O=C(CN1C(=O)NC2(CCCCCC2)C1=O)Nc1ccc(Cl)cc1Cl	none (no result: BJeLR lethal)
CCOC(=O)C1CCN(C(=O)C(=O)c2cn(CC(=O)N3CCCCCC3)c3ccccc23)CC1	PrPC TRFRET 26 | PrPC confirm inactive | LD9 tox inactive
CSc1ncccc1C(=O)Nc1nc(C(C)(C)C)cs1	PrPC TRFRET 27 | PrPC confirm 27 | LD9 tox inactive
CC(=O)N(Cc1cc(=O)[nH]c2ccccc12)c1cccc(C)c1	PrPC TRFRET 24 | PrPC confirm 30 | LD9 tox inactive
CCCCC(CCCCl)C(=O)Nc1ccccc1 (stereo not given)	none
O=C(N/N=C/C=C\c1ccccc1)c1cnccn1	none (no result: BJeLR lethal)
CN(c1ccccc1)S(=O)(=O)c1cccc(C(=O)Nc2nccs2)c1	PrPC TRFRET 26 | PrPC confirm inactive | LD9 tox inactive
COc1ccccc1N(C(=O)c1ccncc1)c1nc(-c2ccc([N+](=O)[O-])cc2)cs1	PrPC TRFRET 26 | PrPC confirm 38 | LD9 tox inactive
O=C(CSC1=NCCS1)Nc1ccnc2ccccc12	PrPC TRFRET 56 | PrPC confirm 51 | LD9 tox inactive
O=c1nc(SCc2cccc(C(F)(F)F)c2)nc2ccccn12	PrPC TRFRET 34 | PrPC confirm inactive | LD9 tox inactive
CCCCCn1nc(C(=O)OCc2nnc(-c3ccccc3)o2)c2ccccc2c1=O	none
Cc1ccc(NC(=O)[C@@H]2CCCN2S(=O)(=O)c2ccc(Cl)cc2)cc1	none (no result: BJeLR lethal)
Cn1c(CNC(=O)C2CCCCC2)cc2cc(Cl)ccc21	PrPC TRFRET 31 | PrPC confirm 35 | LD9 tox inactive
CCOC(=O)c1nc(Nc2ccccc2)c2ccccc2n1	none (no result: PrP 5UTR inh)
CCOC(=O)c1c(-c2ccccc2)csc1NC(=O)CSc1nncs1	PrPC TRFRET 42 | PrPC confirm 39 | LD9 tox inactive
COc1ccc(-c2nc3c(C)cc(Br)cn3c2Cc2cccc(Cl)c2)cc1OC	PrPC TRFRET 25.9 (no result: PrP 5UTR inh, PfHsp40 yeast, GDH-TPI inh, BJeLR lethal) | PrPC confirm 62.5 | LD9 tox inactive
Cc1cc(OCC(=O)NCc2ccncc2)c2c(C)c(C)c(=O)oc2c1	none
COc1cc(/C=N/NC(=O)c2nc3ccccn3c2C)cc(OC)c1O	none
CC(=O)c1c(C)[nH]c(C(=O)N2CCc3ccccc32)c1C	none
COc1ccc(N2CCN(c3ccc(NC(=O)c4ccc5c(c4)OCO5)cc3C#N)CC2)cc1	none (no result: PrPC TRFRET)
N#Cc1c(N)n(C2OC(CO)C(O)C2O)c2ncnc(N)c12 (stereo not given)	PrPC TRFRET 26 (no result: BJeLR lethal) | PrPC confirm 30 | LD9 tox 34
Cc1ccc(NC(=O)c2ccc(Nc3c([N+](=O)[O-])cc([N+](=O)[O-])cc3[N+](=O)[O-])cc2)cc1	PrPC TRFRET 25 | PrPC confirm inactive | LD9 tox 37
Cc1cccc(/C=C(\c2nc3ccccc3[nH]2)S(=O)(=O)c2ccccc2)c1	PrPC TRFRET 25 | PrPC confirm inactive | LD9 tox 22
O=C(NCC(c1ccco1)N1CCOCC1)c1c(F)cccc1F (stereo not given)	none
O=C(NNC(=O)C(c1ccccc1)c1ccccc1)c1ccccn1	PrPC TRFRET 34 | PrPC confirm inactive | LD9 tox 43
Cc1ccc(OCCOc2ccc(Cl)cc2Cl)c(Br)n1	none (no result: PrP 5UTR inh, PfHsp40 yeast, GDH-TPI inh, BJeLR lethal, FBA Mtb inh)
Cc1ccc(S(=O)(=O)Nc2ccccc2-c2ccccc2NS(=O)(=O)c2ccc(C)cc2)cc1	none
CCOc1cc(-c2nc3ccccn3c2NCC2CCCO2)ccc1O (stereo not given)	none
COCCNC(=O)C1(C)CCCN(C(=O)c2ccccc2OC(F)(F)F)C1 (stereo not given)	none (no result: PrP 5UTR inh, PfHsp40 yeast, BJeLR lethal)
CCOC(=O)[C@]12Cc3cc(OC)ccc3[C@H]1N(C1CCCCC1)C(=O)c1ccccc12	PrPC TRFRET 26 (no result: PrP 5UTR inh, PfHsp40 yeast, GDH-TPI inh, BJeLR lethal, FBA Mtb inh) | PrPC confirm 42 | LD9 tox 95
COc1ccccc1N(C)S(=O)(=O)c1ccc(C(=O)NNC(=O)c2ccccc2O)cc1	none (no result: PfHsp40 yeast, BJeLR lethal)
